# High-throughput results deposited in PubChem by National Center for Advancing Translational Sciences (NCATS).
# Most compounds without a hit are left out; they make up all but 7.1% or so of the library.
# SW480 rereplic: A quantitative high throughput screen for small molecules that induce DNA re-replication in SW480 colon adenocarcinoma cells; SW480 DNA re-replication, Hoechst DNA content imaging, 48 h; Potency, µM (titrated, usually from 46.1 µM), inactives show at the highest dose re-replication activation, most hits filed as activators; actives 1.8% (n = 340,000); further: potency means the concentration at half of the fitted maximal effect; % of control where 0% means no effect; nearly all actives have a fitted effect of over 55% in size
#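 First, 250 cells per well were seeded. Next, compound or vehicle (23 nL) was pinned in, plates sat 48 hr at 37 C. Finally Hoechst was added for 40 min before fluorescence scanning.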
# IL1B secr inh: qHTS for Inhibitors of Inflammasome Signaling: IL-1-beta AlphaLISA Primary Screen | THP-1 LPS/ATP IL-1B secretion, AlphaLISA, 16 h; hits give low values | activity change, % at 57.5 µM | actives 4.7% (n = 360,000); in the data active means activity change below about -50%; inconclusive means mostly about -30% to -49%; further: on the % scale 0 is the no-effect control and ±100 the full control effect
#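 THP-1 cells pretreated 1 hr with compounds (up to 57.5 uM final), then stimulated with LPS (250 ng/mL final) plus ATP (1.25 mM final); secreted IL-1B measured by AlphaLISA after 16 hr, decreased signal indicating inhibition.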
# ATXN2 expr inh: Primary qHTS for Inhibitors of ATXN expression; HEK-293 ATXN2-luciferase reporter, luminescence, 24 h; Potency, µM (series often up to 57 µM), without a hit: at the highest dose activity change, negative = inhibition, hits mostly inhibitors; actives 0.72% (n = 360,000); AID 1745845, 2022; further: potency means the concentration at half of the fitted maximal effect; on the % scale 0 is the no-effect control and ±100 the full control effect; nearly all actives have a fitted effect of over 55% in size
#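 qHTS (up to 57 uM final) was run with 24 h compound exposure of reporter cells at 37 °C. Each well was multiplexed: SteadyGlo luminescence measured ATXN2-luciferase expression after a fluorogenic Gly-Phe-AFC viability readout (25 uM final).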
# MCF10A rereplic: A quantitative high throughput screen for small molecules that induce DNA re-replication in MCF 10a normal breast cells | MCF 10A DNA re-replication, Hoechst nuclear intensity, 48 h | Potency, µM (doses to about 46.1 µM), without a hit: at the top dose activity, positive = re-replication, most hits filed as activators | actives 2.9% (n = 350,000); further: potency means the concentration at half of the fitted maximal effect; % of control where 0% means no effect; nearly all actives have a fitted effect of over 50% in size
# PINK1 expr mod: A Quantitative High throughput Screen to Identify Chemical Modulators of PINK1 Expression | PINK1 immunofluorescence, high-content cytometry, 24 h | Potency, µM (titrated, usually from 76.6 µM), for the others: at the top dose activation (PINK1 increase), most hits filed as activators | actives 0.2% (n = 410,000); active means well fitted activation curve with a large enough effect; inconclusive means small, poorly fitted or top-dose-only effect; cell line not stated here; further: potency means the concentration at half of the fitted maximal effect; % of control where 0% means no effect; nearly all actives have a fitted effect of over 65% in size
#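 Readout is PINK1 immunofluorescence, quantified alongside mitochondrial, cell and nuclear markers by laser-scanning microplate cytometry. Cells from a stable line were exposed to compound titrations (5 concentrations) for 24 hours, with CCCP controls.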
# ATXN viability: Viability Counterscreen for Primary qHTS for Inhibitors of ATXN expression. S2 cells (HEK-293 line with an ATXN2-luciferase reporter) viability, CellTiter-Fluor protease fluorescence, 24 h. Potency, µM (doses to about 56.7 µM), actives largely listed as cytotoxic. actives 0.49% (n = 400,000). AID 651635, 2014; further: potency means the concentration at half of the fitted maximal effect; nearly all actives have a fitted effect of over 40% in size
# * marks the source's active call; other numbers are inactive results; i = inactive; ? = inconclusive; · = no result given; [ ] = another dose, or the depositor's remark. Unless noted, the call rests on the fitted dose curve; in most records, active means well fitted curve in the direction sought with a large enough effect; inconclusive means small, poorly fitted or top-dose-only effect, or another doubt; inactive means no such curve, though single readings can be large; an effect the other way counts as inactive or inconclusive.
SMILES,SW480 rereplic,IL1B secr inh,ATXN2 expr inh,MCF10A rereplic,PINK1 expr mod,ATXN viability
CCOC(=O)c1c(NC(=O)c2ccccc2Cl)sc2c1CCc1ccccc1-2,-695.2%,-3.6,·,16.4µM*,3.8%,·
Cc1ccc(S(=O)(=O)Nc2cc(Cl)c(O)c3ncccc23)cc1,5.17µM*,50.4,11.2µM*,?,-0.9%,i
Nc1ncc(-c2ccccc2)c(-c2ccc(OCc3ccccc3)cc2O)n1,?,-103.2*,-7.0%,20.6µM*,1.0%,i
CN(C)CCc1cc2c(c3c1ccc1ccccc13)OCO2,?,-95.9*,·,?,-1.9%,?
COC(=O)c1cccc(NC(=O)NC(=O)c2ccc(Cl)cc2)c1,18.4µM*,·,?,6.2%,7.3%,?
CCN1CCN(C(=O)c2cc3cc(Cl)ccc3[nH]2)CC1,-5.7%,-10.0,-7.8%,4.9%,-2.7%,i
O=C(CSc1nccn1Cc1ccccc1)Nc1ccc2c(c1)OCO2,·,·,·,·,-14.1%,·
Cc1cccc(NC(=O)[C@H](Cc2c[nH]c3ccccc23)NC(=O)[C@@H]2Cc3ccccc3CN2)c1,20.6µM*,-1.1,-12.1%,16.4µM*,2.9%,?
O=C(N/N=C/C(Cl)=C\c1ccccc1)c1cnccn1,13.7%,-81.9*,5.6%,3.2%,0.0%,i
CC1(C)C=Cc2c(ccc3c2OC[C@H](c2ccc(O)cc2O)C3)O1,-62.7%,34.1,5.4%,?,-0.7%,?
CSc1ccc(Cn2nnc(C(=O)Nc3ccc(C)cc3Cl)c2N)cc1,·,·,-10.0%,·,4.6%,i
CCOc1cc(CNCC(C)C)cc(Cl)c1OCc1ccccc1,23.4%,-51.8*,·,1.1%,?,?
CCOC(=O)N1CCN(S(=O)(=O)c2ccc(C(=O)Nc3sc4c(c3C(=O)OC)CCN(C)C4)cc2)CC1,?,-99.9*,?,?,-1.4%,?
Cc1ccc(S(=O)(=O)N[C@@H](Cc2ccccc2)C(=O)CCl)cc1,?,-106.8*,?,2.31µM*,-0.8%,31.6µM*
COc1ccc(N2CCN(C(=O)CSc3nc4[nH]ncc4c(=O)n3-c3cccc4ccccc34)CC2)cc1,14.9%,-51.0*,-13.5%,0.5%,-0.8%,?
COc1cccc(/C=C2/SC(=S)N(CCCC(=O)Nc3ccc(O)cc3)C2=O)c1,?,-84.8*,15.8µM*,8.5%,-1.0%,?
COc1ccc(N2CC(NC(=O)c3ccco3)CC2=O)cc1 (configuration not stated),·,·,·,·,-0.1%,·
CCC(=O)N1CCc2cc(S(=O)(=O)CCC(=O)Nc3ccc(OC(F)(F)F)cc3)ccc21,·,·,-22.5%,·,1.3%,i
CCN(c1ccccc1)S(=O)(=O)c1ccc(F)c(C(=O)Nc2ccc(C)cc2)c1,·,·,-26.2%,·,1.3%,i
CCNC(=O)c1c(C)[nH]c(C(=O)OCC)c1C,?,72.0,2.4%,-18.1%,3.5%[38.3 µM],i
COc1ccc(/C=N/NC(=O)c2cccc(Br)c2)cc1CSc1ccccn1,?,9.6,-11.8%,14.6µM*,3.6%,?
CCOC(=O)c1c(S(=O)(=O)NCC(=O)Nc2cccc(SC)c2)c(C)n(C)c1C,·,·,-4.2%,·,2.7%,i
COc1ccc(OCc2ccc(-c3nc(C#N)c(N4CCC(C(N)=O)CC4)o3)o2)cc1,·,·,-16.4%,·,3.1%,i
